Results taken from PubChem BioAssay.
Where “and” joins values, the source holds several entries; their conditions need not be identical. Equal entries are not always repeated. Inconclusive results are not listed. Calls of active or inactive are those of the source.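 The calls were made as follows, unless noted: active = compounds whose cell count with miR-34 switched on is under 0.7 times the count with it off; inactive = the rest.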

Tests used:
[1] = liver-stage malaria parasite growth inhibition, primary screen, cell-based, HepG2, luciferase luminescence, HepG2 viability (AID 624349; in the data active = parasite load remaining mostly below about 12%, no sharp cut-off; inactive = mostly above about 10%;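 also: 100% = mean of DMSO negative control wells on the same plate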); settings: P. berghei liver stage in HepG2, luciferase luminescence, concentration not given here; parasite load remaining: stronger effect = lower value; viability: measured here: HepG2 viability without parasites
[2] = molecular target: 6-phosphogluconate dehydrogenase, decarboxylating (Homo sapiens) (UniProt P52209); test: 6PGD enzyme inhibitors, primary screen, biochemical, human, recombinant enzyme, NADPH absorbance (AID 1159550;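 active = at least 20% inhibition of 6-phosphogluconate dehydrogenase activity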); settings: recombinant 6PGD, NADPH absorbance 341 nm; at 10 µM; stronger effect = higher value
Sequence of 6-phosphogluconate dehydrogenase, decarboxylating (Homo sapiens) (P52209 whole entry, looked up): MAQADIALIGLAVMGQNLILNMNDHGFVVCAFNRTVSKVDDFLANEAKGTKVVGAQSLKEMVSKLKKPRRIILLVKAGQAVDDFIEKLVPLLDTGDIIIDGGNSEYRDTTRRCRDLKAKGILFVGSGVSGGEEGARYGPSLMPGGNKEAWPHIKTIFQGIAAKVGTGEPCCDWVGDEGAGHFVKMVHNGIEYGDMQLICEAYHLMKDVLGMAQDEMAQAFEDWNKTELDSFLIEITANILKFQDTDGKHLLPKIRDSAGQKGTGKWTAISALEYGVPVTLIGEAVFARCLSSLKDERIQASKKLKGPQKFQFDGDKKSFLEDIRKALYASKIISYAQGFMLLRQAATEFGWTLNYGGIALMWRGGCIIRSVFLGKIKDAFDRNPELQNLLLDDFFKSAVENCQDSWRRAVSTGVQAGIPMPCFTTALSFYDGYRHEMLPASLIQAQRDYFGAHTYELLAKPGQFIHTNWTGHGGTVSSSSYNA

[3] = sensitizers of A549 cells to miR-34 induction, primary screen, imaging, A549 dox-inducible miR-34, nuclei and caspase counts (AID 1347080); settings: A549 miR-34 inducible, Hoechst nuclei count, 48 h
[4] = survival rescue of mitochondrial mutant cells in low glucose, primary screen, MELAS cybrids, Rieske KO mouse fibroblasts, CellTiter-Glo (AID 1508586;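 active = mean z-score across replicates of 1.96 or higher in either the MELAS or the Rieske mutant cell line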;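 also: z relative to plate mean and SD of compound and empty wells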)
[5] = molecular target: NAD(+) hydrolase SARM1 (Homo sapiens) (UniProt Q6SZW1); test: SARM1 TIR NADase inhibitors, cell lysate, NAD-Glo luminescence (AID 1508614;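 active = compound whose remaining NAD level is above about 45 nM, limit read from the data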;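 also: higher remaining NAD means stronger inhibition of SARM1 NADase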); settings: SAM-TIR HEK293T lysate NADase, at 1 µM, stronger effect = higher value
Sequence of NAD(+) hydrolase SARM1 (Homo sapiens) (Q6SZW1 whole entry, looked up, the tested form may be a part): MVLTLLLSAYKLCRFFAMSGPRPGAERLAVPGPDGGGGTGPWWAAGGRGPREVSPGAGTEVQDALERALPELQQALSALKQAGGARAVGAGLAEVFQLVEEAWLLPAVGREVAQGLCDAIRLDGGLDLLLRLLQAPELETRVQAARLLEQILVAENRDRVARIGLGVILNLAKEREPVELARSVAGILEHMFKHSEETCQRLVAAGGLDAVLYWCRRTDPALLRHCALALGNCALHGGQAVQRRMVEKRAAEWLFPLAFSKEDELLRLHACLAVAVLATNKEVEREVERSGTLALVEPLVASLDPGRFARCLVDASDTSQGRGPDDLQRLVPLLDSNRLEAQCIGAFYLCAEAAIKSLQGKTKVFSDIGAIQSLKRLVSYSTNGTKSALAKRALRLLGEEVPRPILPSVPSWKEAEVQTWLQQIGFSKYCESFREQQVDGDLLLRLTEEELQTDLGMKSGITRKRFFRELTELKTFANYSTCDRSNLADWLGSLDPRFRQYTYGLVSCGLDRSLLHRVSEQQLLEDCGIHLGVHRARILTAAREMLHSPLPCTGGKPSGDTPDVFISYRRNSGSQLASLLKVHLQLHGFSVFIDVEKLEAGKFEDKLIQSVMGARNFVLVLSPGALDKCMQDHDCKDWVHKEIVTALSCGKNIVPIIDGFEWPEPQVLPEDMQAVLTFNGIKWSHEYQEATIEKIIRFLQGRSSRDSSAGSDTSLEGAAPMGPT

[6] = molecular target: Mitogen-activated protein kinase 7 (Homo sapiens) (UniProt Q13164); test: ERK5 transactivation activators in reporter cells, primary screen, cell-based, HTS (AID 1508626;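 active = luciferase signal above three times the same-plate solvent-only control wells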;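 also: luciferase driven by Gal4-ERK5 fusion binding five Gal4 sites before minimal TATA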); settings: HeLa Gal4-ERK5 transactivation, 18 h, at 5 µM, stronger effect = higher value
Sequence of Mitogen-activated protein kinase 7 (Homo sapiens) (Q13164 whole entry, looked up, the tested form may be a part): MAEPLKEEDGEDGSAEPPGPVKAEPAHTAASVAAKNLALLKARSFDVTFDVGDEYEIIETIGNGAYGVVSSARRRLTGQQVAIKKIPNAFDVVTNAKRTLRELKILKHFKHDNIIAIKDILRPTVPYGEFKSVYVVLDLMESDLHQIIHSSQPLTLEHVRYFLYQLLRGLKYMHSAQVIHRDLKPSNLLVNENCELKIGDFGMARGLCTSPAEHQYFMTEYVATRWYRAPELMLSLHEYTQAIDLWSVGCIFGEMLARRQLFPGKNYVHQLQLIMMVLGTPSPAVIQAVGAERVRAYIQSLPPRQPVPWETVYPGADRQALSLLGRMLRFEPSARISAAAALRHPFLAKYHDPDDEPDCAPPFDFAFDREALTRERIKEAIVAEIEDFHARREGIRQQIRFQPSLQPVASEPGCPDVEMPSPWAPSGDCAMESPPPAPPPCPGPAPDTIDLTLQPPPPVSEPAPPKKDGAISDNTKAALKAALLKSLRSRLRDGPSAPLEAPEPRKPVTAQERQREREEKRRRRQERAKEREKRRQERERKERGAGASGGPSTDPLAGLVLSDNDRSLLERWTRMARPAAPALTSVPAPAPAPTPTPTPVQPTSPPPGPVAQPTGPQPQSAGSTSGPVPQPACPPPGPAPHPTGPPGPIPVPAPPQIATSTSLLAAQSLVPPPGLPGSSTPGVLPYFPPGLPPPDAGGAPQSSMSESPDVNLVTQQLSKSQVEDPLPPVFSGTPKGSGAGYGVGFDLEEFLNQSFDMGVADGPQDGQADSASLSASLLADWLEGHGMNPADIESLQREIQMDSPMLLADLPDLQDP

[7] = viability rescue of complex I mutant cybrids, primary screen, cell-based, galactose medium, ATP luminescence (AID 1645843;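 active = z-score of at least 1.8 in each of two replicates, scored against plate mean and spread of sample wells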;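 also: positive z means more ATP and so rescue of galactose-driven cybrid death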); settings: complex I mutant cybrid cells, 72 h, stronger effect = higher value
[8] = hESC survival regulators, cell-based (AID 493140; call rule not given here;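 also: cells exposed to compounds for four days before counting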); settings: human embryonic stem cell survival screen; stronger effect = higher value
[9] = molecular target: ATP-dependent translocase ABCB1 (Homo sapiens) (UniProt P08183); test: MDR1 (ABCB1) efflux transporter inhibition, cell-based (AID 377; in the data active = fluorescence slope change above about 50%); settings: MDR1-expressing cells, fluorescent substrate accumulation slope; stronger effect = higher value; concentration not given here
Sequence of ATP-dependent translocase ABCB1 (Homo sapiens) (P08183 whole entry, looked up): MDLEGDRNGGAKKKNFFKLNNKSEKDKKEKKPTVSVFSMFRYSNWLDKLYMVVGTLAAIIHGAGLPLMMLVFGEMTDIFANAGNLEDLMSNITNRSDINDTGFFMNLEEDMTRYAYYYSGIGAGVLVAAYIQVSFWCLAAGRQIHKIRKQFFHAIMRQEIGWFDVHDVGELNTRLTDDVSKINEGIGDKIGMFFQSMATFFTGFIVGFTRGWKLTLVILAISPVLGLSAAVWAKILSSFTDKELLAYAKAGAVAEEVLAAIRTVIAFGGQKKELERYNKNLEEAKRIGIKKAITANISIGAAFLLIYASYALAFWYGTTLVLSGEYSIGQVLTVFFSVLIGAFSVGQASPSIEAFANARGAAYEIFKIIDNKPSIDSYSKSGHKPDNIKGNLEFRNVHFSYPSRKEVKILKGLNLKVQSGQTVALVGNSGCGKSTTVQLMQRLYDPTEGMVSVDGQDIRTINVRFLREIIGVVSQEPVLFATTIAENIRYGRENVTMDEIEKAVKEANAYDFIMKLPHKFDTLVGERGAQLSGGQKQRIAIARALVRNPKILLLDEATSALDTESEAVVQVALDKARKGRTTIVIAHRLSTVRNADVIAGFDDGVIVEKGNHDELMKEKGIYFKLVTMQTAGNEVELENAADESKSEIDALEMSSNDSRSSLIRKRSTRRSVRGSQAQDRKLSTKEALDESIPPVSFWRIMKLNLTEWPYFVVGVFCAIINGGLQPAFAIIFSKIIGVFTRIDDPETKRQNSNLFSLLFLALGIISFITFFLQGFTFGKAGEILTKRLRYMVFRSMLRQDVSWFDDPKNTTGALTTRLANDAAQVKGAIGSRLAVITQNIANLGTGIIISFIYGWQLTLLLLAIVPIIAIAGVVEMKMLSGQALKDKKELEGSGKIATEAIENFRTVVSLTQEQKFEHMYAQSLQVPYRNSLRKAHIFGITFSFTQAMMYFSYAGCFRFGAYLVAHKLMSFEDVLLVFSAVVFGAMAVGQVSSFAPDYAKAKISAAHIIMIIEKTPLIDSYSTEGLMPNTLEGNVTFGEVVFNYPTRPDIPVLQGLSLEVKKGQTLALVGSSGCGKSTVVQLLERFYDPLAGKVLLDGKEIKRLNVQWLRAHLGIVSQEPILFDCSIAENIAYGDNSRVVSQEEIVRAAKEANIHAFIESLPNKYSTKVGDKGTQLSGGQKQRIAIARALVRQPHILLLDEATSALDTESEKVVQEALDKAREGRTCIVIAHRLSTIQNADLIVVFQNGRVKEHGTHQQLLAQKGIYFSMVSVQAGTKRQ

[10] = stronger effect = lower value, cell number ratio, induced over uninduced
[11] = measured here: relative caspase fold change +Dox/-Dox
[12] = measured here: total cells with miR-34 induction, stronger effect = lower value
[13] = measured here: total cells without miR-34 induction
[14] = MELAS cybrid survival, CellTiter-Glo 48 h, stronger effect = higher value
[15] = Rieske KO mouse fibroblast survival, CellTiter-Glo 72 h

SMILES	parasite load remaining [1]	viability [1]	inhibition [2]	fold change [3, 10]	fold change [3, 11]	cell count [3, 12]	cell count [3, 13]	z-score [4, 14]	z-score [4, 15]	remaining NAD [5]	luciferase signal [6]	z-score [7]	survival [8]	fluorescence slope change [9]
CN[C@@H]1[C@@H](O[C@H]2O[C@H](CO)[C@@H](N)[C@H](O)[C@H]2O)O[C@H]2C[C@@H](N)[C@@H](O[C@H]3[C@H](O)[C@@H](O)[C@H](N)C[C@@H]3N)O[C@@H]2[C@@H]1O	21.5% (inactive)	69%	3.92% (inactive)	0.906 (inactive)	1.04	9860	10900	0.598 (inactive)	0.317	10 nM (inactive)	28 AU (inactive)	0.86 (inactive)		
CO[C@H]1C[C@H](O[C@H]2[C@H](C)[C@@H](O[C@@H]3O[C@H](C)C[C@H](N(C)C)[C@H]3O)[C@@H](C)C[C@@]3(CO3)C(=O)[C@H](C)[C@@H](O)[C@@H](C)[C@@H](C)OC(=O)[C@@H]2C)O[C@@H](C)[C@@H]1O	43.4% (inactive)	44.8%	-12.7% (inactive)	0.882 (inactive)	0.459	8150	9240			10 nM (inactive)	32 AU (inactive)			
CCOc1nc2cccc(C(=O)OC(C)OC(=O)OC3CCCCC3)c2n1Cc1ccc(-c2ccccc2-c2nn[nH]n2)cc1 (stereo not given)	137% (inactive) and 50.7% (inactive)	83.9% and 101%	2.36% (inactive)	0.972 (inactive) and 0.852 (inactive)	0.675 and 3.41	8090 and 11000	8320 and 12900	0.432 (inactive)	-0.0296	10 nM (inactive)	40 AU (inactive)			
CC[C@H](CO)NCCN[C@H](CC)CO	28.5% (inactive) and 112% (inactive)	48.5% and 92.2%	-0.439% (inactive)	0.912 (inactive)	0.977	8580	9410	0.519 (inactive)	0.22				12.8 (inactive)	
C[C@]12CC[C@H]3C(=CCc4cc(O)ccc43)[C@@H]1CCC2=O	125% (inactive)	97.4%	9.47% (inactive)	0.908 (inactive)	1.13	7380	8130	0.735 (inactive)	0.488	10 nM (inactive)	84 AU (inactive)		2.75 (inactive)	51.2% (active)
O[C@H]1[C@H]2c3cc4c(cc3CN3CCC(=C[C@@H]1O)[C@H]23)OCO4			9.07% (inactive)	1.05 (inactive)	1.33	1670	1580							
